Records with an inconclusive call do not appear. Active and inactive are the calls of the source. Unless noted, calls follow the shape of the dose curve; as a rule, active = well fitted curve in the direction sought with a large enough effect; inconclusive = small, poorly fitted or top-dose-only effect, or another doubt; inactive = no such curve, though single readings can be large; an effect the other way counts as inactive or inconclusive.
How the values were obtained:
[1] = qHTS for Inhibitors of the Functional Ribonucleoprotein Complex (vRNP) of Lassa (LASV) Arenavirus: LASV Primary Screen - GLuc reporter signal (AID 1347082; calls by dose curve; tested in HEK293 reporter line; also: series mostly up to about 57 µM; nearly all actives have a fitted effect of over 60% in size)
[2] = qHTS for Inhibitors of the Functional Ribonucleoprotein Complex (vRNP) of Lassa (LASV) Arenavirus: Viability assay - alamar blue signal for LASV Primary Screen (AID 1347083; calls by dose curve; tested in HEK293 reporter line; also: series mostly up to about 57 µM; nearly all actives have a fitted effect of over 80% in size)
[3] = biological target: Nucleoprotein (Lymphocytic choriomeningitis virus (strain Armstrong)) (UniProt P09992); assay: qHTS for Inhibitors of the Functional Ribonucleoprotein Complex (vRNP) of Lymphocytic Choriomeningitis Arenaviruses (LCMV): LCMV Primary Screen - GLuc reporter signal (AID 1347086; calls by dose curve; also: series mostly up to about 57 µM; nearly all actives have a fitted effect of over 70% in size)
Sequence of Nucleoprotein (Lymphocytic choriomeningitis virus (strain Armstrong)) (P09992 whole entry, looked up): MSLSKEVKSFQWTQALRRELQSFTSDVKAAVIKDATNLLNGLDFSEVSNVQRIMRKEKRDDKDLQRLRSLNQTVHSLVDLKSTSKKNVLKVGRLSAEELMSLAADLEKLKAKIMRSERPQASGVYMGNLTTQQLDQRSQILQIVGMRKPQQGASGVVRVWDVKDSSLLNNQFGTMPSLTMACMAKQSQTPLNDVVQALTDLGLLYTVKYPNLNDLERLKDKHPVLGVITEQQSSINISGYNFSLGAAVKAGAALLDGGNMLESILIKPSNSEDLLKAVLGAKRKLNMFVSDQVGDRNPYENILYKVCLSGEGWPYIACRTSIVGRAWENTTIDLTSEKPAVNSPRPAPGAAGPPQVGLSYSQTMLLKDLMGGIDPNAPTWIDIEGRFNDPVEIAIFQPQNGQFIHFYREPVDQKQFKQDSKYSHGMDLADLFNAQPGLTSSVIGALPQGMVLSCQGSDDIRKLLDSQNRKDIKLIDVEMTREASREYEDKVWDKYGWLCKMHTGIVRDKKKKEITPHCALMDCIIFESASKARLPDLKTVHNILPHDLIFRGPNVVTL

[4] = qHTS for Inhibitors of the Functional Ribonucleoprotein Complex (vRNP) of Lymphocytic Choriomeningitis Arenaviruses (LCMV): Viability assay - alamar blue signal for LCMV Primary Screen (AID 1347085; calls by dose curve; tested in HEK293 reporter line; also: series mostly up to about 57 µM; nearly all actives have a fitted effect of over 80% in size)
[5] = qHTS of pediatric cancer cell lines to identify multiple opportunities for drug repurposing: Primary screen for SJ-GBM2 cells (AID 1347091)
Outline: (§1)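 Eight- or eleven-point concentration series, 48 h treatment at 37 degrees C in growth media; readout CellTiter-Glo luminescence. Potency and efficacy were taken from the concentration-response curves.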

[6] = qHTS of pediatric cancer cell lines to identify multiple opportunities for drug repurposing: Primary screen for DAOY cells (AID 1347090); also: nearly all actives have a fitted effect of over 55% in size; also: potency is read from the fitted curve at half-maximal effect
Outline: as §1

[7] = qHTS of pediatric cancer cell lines to identify multiple opportunities for drug repurposing: Primary screen for SK-N-MC cells (AID 1347093); also: potency is read from the fitted curve at half-maximal effect
Outline: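 Metabolically active cells were quantified by ATP-dependent luminescence (CellTiter-Glo, 15 min at room temperature) following 48 h treatment. Cells had been plated at 500-1,000 per well and settled for 5 h beforehand.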

[8] = qHTS of pediatric cancer cell lines to identify multiple opportunities for drug repurposing: Primary screen for TC32 cells (AID 1347089); also: nearly all actives have a fitted effect of over 60% in size
Outline: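 Luminescent CellTiter-Glo read-out of metabolically active TC32 cells after 48 h compound exposure. Primary: MIPE 11-point, 0.78 nM–46 µM; NPC 8-point, 0.59 nM–46 µM. Confirmatory: 11-point dilutions.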

[9] = qHTS of pediatric cancer cell lines to identify multiple opportunities for drug repurposing: Primary screen for A673 cells (AID 1347092); also: nearly all actives have a fitted effect of over 45% in size
Outline: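 A673 cells (500-1,000 cells/well in growth media) were pre-incubated 5 h at 37 degrees C, then exposed to compounds for 48 h. Viability was read as CellTiter-Glo luminescence; concentration-response curves came directly from the primary screen.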

Measured: Potency

O=c1[nH]c2ccccc2n1CCCN1CCN(C(c2ccccc2)c2ccccc2)CC1
inactive: [1] | [2] | [3]

CN(C)CCc1c[nH]c2ccc(O)cc12
inactive: [1] | [2] | [4] | [3] | [5]

CNC(C)Cc1ccc2c(c1)OCO2 (stereo not drawn)
inactive: [1] | [2] | [4] | [3] | [5]
active: [6] 47.4 µM

CCCCCCCCCCCC[N+](C)(C)CCOc1ccccc1
inactive: [1] | [2] | [4] | [3]
active: [6] 26.6 µM | [7] 6.68 µM

CC(=O)N(CC(=O)N(C)C)c1ccccc1
inactive: [1] | [2] | [3]

COc1cc(N)c(Cl)cc1C(=O)NC1CCN(CCCOc2ccc(F)cc2)CC1OC (stereo not drawn)
inactive: [1] | [2] | [3]

O=C(CCCCl)c1ccc(F)cc1
not listed: [5]
inactive: all other assays above

CN1CCC(=C2c3ccccc3CCc3cccnc32)CC1
inactive: [1] | [2] | [3]

Nc1ccc(Cl)cc1C(=O)c1ccccc1F
not listed: [7] | [8] | [9]
inactive: all other assays above

CC(Cc1ccc2c(c1)OCO2)NO (stereo not drawn)
not listed: [5]
inactive: all other assays above

O=C(CS)Nc1ccccc1
inactive: [1] | [2] | [3]

C#C[C@]1(O)CC[C@H]2[C@@H]3CCC4=CC(=O)CCC4=C3C=C[C@@]21CC
not listed: [6] | [7] | [9]
inactive: all other assays above

O=C1NCN(c2ccccc2)C12CCN(CCCOc1ccc(F)cc1)CC2
not listed: [5]
inactive: all other assays above
